# According to PubChem BioAssay (NCATS):
# Results filed as inconclusive are left out. A call without a number means that no potency is given here. The source made the active and inactive calls. Unless noted, the call rests on the fitted dose curve; in most records, active means well fitted inhibition curve with a large enough effect; inconclusive means small, poorly fitted or top-dose-only effect; inactive means flat fitted curve, though single readings scatter.
# Legend:
# [1] = target: Androgen receptor (Homo sapiens) (UniProt P10275); assay: qHTS assay for small molecule agonists of androgen receptor signaling (AID 588515; active means well fitted curve in the direction sought with a large enough effect in the signal ratio, with a control signal flat; the % refers to the signal ratio); conditions: AR-UAS-bla HEK293, beta-lactamase ratio, agonist 16 h; stronger effect = higher value
# In short: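 Stimulation of an AR-responsive β-lactamase reporter in GripTite HEK293 cells was measured after 16 h compound exposure at 37 °C, via CCF4 fluorescence after 2 h RT. EC50 from Hill fits, normalized to R1881 at 30 nM.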
# [2] = target: Glucocorticoid receptor (Homo sapiens) (UniProt P04150); assay: qHTS assay for small molecule agonists of glucocorticoid receptor signaling (AID 588532; active means well fitted curve in the direction sought with a large enough effect in the signal ratio, with a control signal flat; the % refers to the signal ratio); conditions: HeLa MMTV-bla, beta-lactamase ratio, agonist, 18 h; stronger effect = higher value; percent of dexamethasone control, DMSO zero
# In short: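 MMTV-bla HeLa beta-lactamase reporter cells in 1% charcoal/dextran FBS medium, compounds up to 92 uM for 18 h at 37 C, CCF4 readout; normalized to 0.1 uM dexamethasone (100%), EC50 and efficacy from Hill fits.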
# [3] = target: DNA dC->dU-editing enzyme APOBEC-3G (Homo sapiens) (UniProt Q9HC16); assay: qHTS for inhibitors of Vif-A3G interactions: Validation (AID 588379); conditions: Vif-A3G protein interaction assay; series mostly up to 46.1 µM
# In short: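 Yellow fluorescence (Ex 488, Em 500-530) of Vif-coexpressing HeLa A3G-eYFP cells, scanned by Acumen cytometer, reports blocked A3G degradation. Cells plated at 700/well overnight at 37 deg C before compound addition, then a further overnight compound incubation at 37 deg C.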
# [4] = target: Estrogen receptor (Homo sapiens) (UniProt P03372); assay: qHTS assay for small molecule agonists of estrogen receptor alpha signaling (AID 588514; calls by dose curve; further: nearly all actives have a fitted effect of over 70% in size; further: potency means the concentration at half of the fitted maximal effect); conditions: ER-alpha-UAS-bla HEK293, beta-lactamase ratio, 18 h; series mostly up to 76.8 µM
# In short: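 EC50 and efficacy came from Hill fits of beta-lactamase reporter signal (CCF4 dye, 2 h at room temperature) scaled between DMSO and 20 nM 17-beta-estradiol. Agonist mode: HEK293 ER-alpha-UAS-bla cells in charcoal/dextran-stripped serum medium, 18 h compound exposure at 37 C.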
# [5] = target: Androgen receptor (Homo sapiens) (UniProt P10275); assay: qHTS assay for small molecule antagonists of androgen receptor signaling (AID 588516; active means well fitted curve in the direction sought with a large enough effect in the signal ratio, with a control signal flat, not every such curve was filed as active; the % refers to the signal ratio); conditions: AR-UAS-bla HEK293, beta-lactamase ratio, antagonist mode, 16 h; series mostly up to 76.8 µM
# In short: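 Antagonist-mode qHTS: inhibition of R1881 (10 nM)-driven beta-lactamase expression in GripTite HEK 293 cells is measured after 16 h; values are Hill-derived IC50s normalized between R1881 and DMSO wells.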
# [6] = target: Glucocorticoid receptor (Homo sapiens) (UniProt P04150); assay: qHTS assay for small molecule antagonists of glucocorticoid receptor signaling (AID 588533; active means well fitted inhibition curve with a large enough effect in the signal ratio, with a control signal flat, not every such curve was filed as active; the % refers to the signal ratio;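 further: cells stimulated with 2 nM dexamethasone as agonist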; further: potency means the concentration at half of the fitted maximal effect); conditions: HeLa MMTV-bla, GRE beta-lactamase ratio, antagonist mode, 18 h; series mostly up to 76.8 µM
# In short: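 Antagonist-mode qHTS: compound titrations added to GRE-bla HeLa cells, then dexamethasone 2 nM final; 18 h, 37 C. CCF4 FRET fluorescence normalized to dexamethasone and DMSO; IC50 from Hill fit.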
# [7] = target: Bile acid receptor (Homo sapiens) (UniProt Q96RI1); assay: qHTS assay for small molecule antagonists of farnesoid X receptor signaling (AID 588526; calls by dose curve); conditions: HEK293T FXR-UAS-bla, beta-lactamase ratio, antagonist mode; series mostly up to 76.7 µM
# In short: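 Antagonist mode: titrated compounds tested against chenodeoxycholic acid stimulation (normalized to 50 uM CDCA and DMSO) in GeneBLAzer HEK293T cells for 16 h. Beta-lactamase read by CCF4 fluorescence; IC50 from Hill fits.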
# [8] = qHTS assay for small molecule antagonists of peroxisome proliferator-activated receptor delta signaling (AID 588535; active means well fitted inhibition curve with a large enough effect in the signal ratio, with a control signal flat, not every such curve was filed as active; the % refers to the signal ratio;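 on max response: cells co-treated with a PPAR-delta agonist as stimulator during compound exposure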); conditions: HEK293T PPARd-UAS-bla, beta-lactamase FRET ratio, 18 h; 460 nm channel
# In short: (§1)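 Fluorescence from CCF4-loaded GeneBLAzer PPAR-delta-UAS-bla HEK293T cells (2 hrs RT loading) quantified reporter inhibition after an 18 hr, 37 C compound exposure across a titration.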
# [9] = target: Peroxisome proliferator-activated receptor delta (Homo sapiens) (UniProt Q03181); assay: as above; conditions: HEK293T PPARd-UAS-bla, beta-lactamase FRET ratio, 18 h; series mostly up to 76.7 µM
# In short: as §1
# [10] = target: Estrogen receptor (Homo sapiens) (UniProt P03372); assay: qHTS assay for small molecule antagonists of estrogen receptor alpha signaling (AID 588513; active means well fitted curve in the direction sought with a large enough effect in the signal ratio, with a control signal flat, not every such curve was filed as active; the % refers to the signal ratio); conditions: ER-alpha-UAS-bla HEK293, beta-lactamase ratio, antagonist mode; series mostly up to 76.9 µM
# In short: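 Cells were plated at 5000/well and incubated 4 h at 37 C. Compounds were added as 1:2 dilution series, duplicates. 17-beta-estradiol (0.5nM final) was added for 18 h before CCF4 detection.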
# Sequence of Bile acid receptor (Homo sapiens) (Q96RI1 whole entry, looked up): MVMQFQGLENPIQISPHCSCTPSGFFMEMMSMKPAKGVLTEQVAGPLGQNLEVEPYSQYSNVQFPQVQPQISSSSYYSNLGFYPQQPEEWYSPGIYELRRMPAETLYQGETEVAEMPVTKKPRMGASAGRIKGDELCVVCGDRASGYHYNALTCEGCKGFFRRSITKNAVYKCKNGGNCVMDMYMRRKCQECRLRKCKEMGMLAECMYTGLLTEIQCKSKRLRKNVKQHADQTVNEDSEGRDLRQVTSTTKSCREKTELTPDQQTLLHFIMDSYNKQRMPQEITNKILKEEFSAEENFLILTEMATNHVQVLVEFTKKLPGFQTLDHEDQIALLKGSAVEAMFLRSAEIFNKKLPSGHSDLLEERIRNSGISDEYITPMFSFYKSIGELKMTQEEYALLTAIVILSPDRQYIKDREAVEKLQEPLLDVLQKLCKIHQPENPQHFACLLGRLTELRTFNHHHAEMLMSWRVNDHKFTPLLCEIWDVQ
# Sequence of Estrogen receptor (Homo sapiens) (P03372 whole entry, looked up): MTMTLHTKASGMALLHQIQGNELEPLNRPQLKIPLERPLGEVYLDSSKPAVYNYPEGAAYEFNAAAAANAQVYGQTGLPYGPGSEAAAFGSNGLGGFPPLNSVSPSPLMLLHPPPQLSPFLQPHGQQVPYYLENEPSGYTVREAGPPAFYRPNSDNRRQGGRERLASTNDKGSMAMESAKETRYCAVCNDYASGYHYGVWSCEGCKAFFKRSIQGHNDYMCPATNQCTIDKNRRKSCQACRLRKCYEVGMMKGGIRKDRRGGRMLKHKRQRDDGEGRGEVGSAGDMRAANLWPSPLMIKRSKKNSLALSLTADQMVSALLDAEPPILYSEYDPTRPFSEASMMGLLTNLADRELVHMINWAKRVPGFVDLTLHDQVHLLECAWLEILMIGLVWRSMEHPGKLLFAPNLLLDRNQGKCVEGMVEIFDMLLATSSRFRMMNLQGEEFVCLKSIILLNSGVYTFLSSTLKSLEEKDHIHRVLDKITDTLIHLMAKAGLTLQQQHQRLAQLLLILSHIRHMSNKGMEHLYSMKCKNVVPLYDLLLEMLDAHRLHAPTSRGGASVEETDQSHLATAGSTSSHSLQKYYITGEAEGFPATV
# Sequence of DNA dC->dU-editing enzyme APOBEC-3G (Homo sapiens) (Q9HC16 whole entry, looked up): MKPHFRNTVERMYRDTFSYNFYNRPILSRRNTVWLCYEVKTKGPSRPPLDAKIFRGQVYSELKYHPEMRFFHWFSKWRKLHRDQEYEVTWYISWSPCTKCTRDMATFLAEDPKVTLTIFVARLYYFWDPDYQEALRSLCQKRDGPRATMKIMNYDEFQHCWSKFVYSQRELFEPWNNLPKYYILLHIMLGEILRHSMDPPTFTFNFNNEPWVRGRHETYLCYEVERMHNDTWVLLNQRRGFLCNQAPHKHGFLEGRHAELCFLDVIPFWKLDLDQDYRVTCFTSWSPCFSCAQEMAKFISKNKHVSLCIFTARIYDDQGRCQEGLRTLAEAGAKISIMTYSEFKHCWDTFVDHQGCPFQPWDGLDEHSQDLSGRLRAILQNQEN
# Sequence of Androgen receptor (Homo sapiens) (P10275 whole entry, looked up): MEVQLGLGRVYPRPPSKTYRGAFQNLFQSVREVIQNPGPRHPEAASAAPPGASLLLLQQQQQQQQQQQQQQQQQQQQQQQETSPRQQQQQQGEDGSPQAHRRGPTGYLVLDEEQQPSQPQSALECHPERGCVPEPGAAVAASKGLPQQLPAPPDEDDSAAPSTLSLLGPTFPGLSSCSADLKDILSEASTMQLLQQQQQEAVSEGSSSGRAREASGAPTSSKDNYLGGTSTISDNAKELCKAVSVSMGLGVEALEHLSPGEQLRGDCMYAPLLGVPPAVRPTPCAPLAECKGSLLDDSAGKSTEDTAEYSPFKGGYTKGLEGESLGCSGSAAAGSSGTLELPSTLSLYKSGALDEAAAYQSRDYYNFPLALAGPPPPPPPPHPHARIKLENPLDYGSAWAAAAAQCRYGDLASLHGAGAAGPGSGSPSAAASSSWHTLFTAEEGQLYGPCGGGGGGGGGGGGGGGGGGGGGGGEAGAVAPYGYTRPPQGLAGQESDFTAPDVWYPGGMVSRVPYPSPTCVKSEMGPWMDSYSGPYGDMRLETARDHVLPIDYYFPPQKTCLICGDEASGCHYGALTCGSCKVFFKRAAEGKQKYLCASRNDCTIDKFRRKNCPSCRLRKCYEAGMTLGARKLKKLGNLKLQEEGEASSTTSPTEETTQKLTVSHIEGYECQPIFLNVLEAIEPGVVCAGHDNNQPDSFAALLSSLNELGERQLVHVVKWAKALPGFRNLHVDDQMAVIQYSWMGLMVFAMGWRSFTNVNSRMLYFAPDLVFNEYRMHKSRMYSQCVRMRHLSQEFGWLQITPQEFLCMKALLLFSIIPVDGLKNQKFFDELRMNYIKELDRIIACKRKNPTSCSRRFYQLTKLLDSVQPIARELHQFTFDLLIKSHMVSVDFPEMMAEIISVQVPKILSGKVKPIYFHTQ
# Sequence of Glucocorticoid receptor (Homo sapiens) (P04150 whole entry, looked up): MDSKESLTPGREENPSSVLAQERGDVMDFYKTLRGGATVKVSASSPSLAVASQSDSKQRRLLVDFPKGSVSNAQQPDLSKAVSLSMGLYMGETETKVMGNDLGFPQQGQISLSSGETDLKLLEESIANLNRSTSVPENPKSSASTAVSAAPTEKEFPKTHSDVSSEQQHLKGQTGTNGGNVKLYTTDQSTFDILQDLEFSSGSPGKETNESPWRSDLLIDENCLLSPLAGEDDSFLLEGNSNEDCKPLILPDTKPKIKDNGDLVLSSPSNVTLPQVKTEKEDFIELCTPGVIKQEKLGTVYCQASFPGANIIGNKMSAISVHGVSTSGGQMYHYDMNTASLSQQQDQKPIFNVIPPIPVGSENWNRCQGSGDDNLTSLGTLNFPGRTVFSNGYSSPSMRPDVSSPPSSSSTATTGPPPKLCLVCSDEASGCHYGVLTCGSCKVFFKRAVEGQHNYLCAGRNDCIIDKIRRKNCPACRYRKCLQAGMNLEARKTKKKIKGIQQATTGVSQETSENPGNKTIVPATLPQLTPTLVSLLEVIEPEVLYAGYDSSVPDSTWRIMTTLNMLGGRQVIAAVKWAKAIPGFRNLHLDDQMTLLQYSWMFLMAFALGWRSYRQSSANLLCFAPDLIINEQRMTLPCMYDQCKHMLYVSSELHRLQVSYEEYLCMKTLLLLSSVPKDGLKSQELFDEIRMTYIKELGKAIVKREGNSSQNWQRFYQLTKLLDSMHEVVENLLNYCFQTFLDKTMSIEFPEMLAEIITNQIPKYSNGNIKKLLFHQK
# Sequence of Peroxisome proliferator-activated receptor delta (Homo sapiens) (Q03181 whole entry, looked up): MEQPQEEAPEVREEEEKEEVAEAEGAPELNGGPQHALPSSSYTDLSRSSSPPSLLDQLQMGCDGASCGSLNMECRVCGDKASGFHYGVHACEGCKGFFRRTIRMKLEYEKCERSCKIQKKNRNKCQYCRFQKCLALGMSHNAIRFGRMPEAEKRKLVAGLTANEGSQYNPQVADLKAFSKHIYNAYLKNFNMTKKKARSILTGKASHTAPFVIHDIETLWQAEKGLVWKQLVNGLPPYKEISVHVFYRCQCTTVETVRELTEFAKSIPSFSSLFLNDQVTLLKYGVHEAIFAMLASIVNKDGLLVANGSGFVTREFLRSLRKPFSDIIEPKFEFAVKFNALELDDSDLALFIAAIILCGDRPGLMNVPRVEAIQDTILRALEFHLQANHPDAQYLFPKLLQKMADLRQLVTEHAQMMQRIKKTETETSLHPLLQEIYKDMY
smiles,measurement,setting,value
CC[C@@H]1Cc2cc(O)ccc2C2=C1c1ccc(O)cc1C[C@H]2CC,activation,[1],-13.9% (inactive)
same,activation,[2],-4.83% (inactive)
O=[N+]([O-])c1cccc2cn[nH]c12,Potency,[3],inactive
Cn1cc(C(=O)OCC2CCN(CCNS(C)(=O)=O)CC2)c2ccccc21,Potency,[3],inactive
CC(C)(CO)Cc1cc(C(C)(C)C)c(O)c(C(C)(C)C)c1,Potency,[3],inactive
O=S(=O)(c1cccc2c(Cl)cccc12)N1CCCNCC1,Potency,[3],inactive
CCCCCCCCCCCCCCSCC(=O)O,Potency,[4],inactive
same,activation,[1],-2.58% (inactive)
same,outcome,[5],inactive
same,Potency,[6],inactive
CSC(=N)N,Potency,[3],inactive
CC(=O)C(C)=O,outcome,[7],inactive
same,activation,[2],6.3% (inactive)
same,Potency,[6],inactive
same,max response,[8],5.57%
same,outcome,[9],inactive
CCCn1c(=O)c(C)cn2nc(N)nc12,Potency,[3],inactive
CCn1c(=O)[nH]c2cc(Cl)c(Cl)cc21,Potency,[3],inactive
N[C@H](C(=O)O)c1cc(O)cc(O)c1,Potency,[3],inactive
CCCc1c(-c2ccc(O)cc2)nn(-c2ccc(O)cc2)c1-c1ccc(O)cc1,Potency,[3],inactive
same,Potency,[4],0.0112 µM (active)
same,Potency,[6],28.2 µM (active)
COc1cc(CNC(=O)CCCCCCC(C)C)ccc1O,Potency,[3],inactive
CCCCCCN(CCCCCC)C(=O)Cc1c(-c2ccc(F)cc2)[nH]c2ccccc12,Potency,[3],inactive
CCCc1c(OCCCOc2ccc(OCC(=O)O)cc2)ccc(C(C)=O)c1O,activation,[1],-2.09% (inactive)
same,outcome,[5],inactive
same,outcome,[7],inactive
same,activation,[2],-12.7% (inactive)
same,Potency,[6],inactive
CCCn1c(=O)c2[nH]c(C3CCCC3)nc2n(CCC)c1=O,Potency,[3],inactive
CN(C)CCCc1cc(C(=O)Nc2ccc(-c3ccncc3)cc2)ccc1O,Potency,[3],inactive
NC(N)=NC(N)=Nc1ccccc1,Potency,[3],inactive
NCCCCN=C(N)N,Potency,[3],inactive
CC(=O)NNC(=O)N1Cc2ccccc2Oc2ccc(Cl)cc21,Potency,[3],inactive
NCCS(=O)O,Potency,[3],inactive
N=C(N)SCCN,Potency,[3],inactive
O=[N+]([O-])c1cccc2c(Br)[nH]nc12,Potency,[3],inactive
C/C(=C\c1ccc(C(=O)O)cc1)c1ccc2c(c1)C(C)(C)CCC2(C)C,Potency,[3],inactive
same,Potency,[4],inactive
same,outcome,[7],inactive
same,activation,[2],-4.65% (inactive)
C=C1C(=O)O[C@@H]2[C@H]3O[C@]3(C)CCC=C(C)CC[C@@H]12,Potency,[3],inactive
OC1(c2ccc(Cl)cc2)CCN(Cc2c[nH]c3ccccc23)CC1,Potency,[3],inactive
O=C(O)c1cccnc1C(=O)O,Potency,[3],inactive
NC(=O)c1ccccc1,outcome,[10],inactive
same,Potency,[4],inactive
same,activation,[1],-3.5% (inactive)
same,outcome,[5],inactive
same,outcome,[7],inactive
same,activation,[2],-7.58% (inactive)
same,Potency,[6],inactive
N=C(N)SCCc1cnc[nH]1,Potency,[3],inactive
CC1=C(/C=C/C(C)=C/C=C/C(C)=C\C(=O)O)C(C)(C)CCC1,activation,[2],-7.34% (inactive)
same,max response,[8],61.4%
same,outcome,[9],inactive
CC1CCN(CC[C@H]2CCCN2S(=O)(=O)c2cccc(O)c2)CC1,Potency,[3],inactive
CCCCCC[C@@H]([C@@H](C)O)n1cnc2c(N)ncnc21,Potency,[3],inactive
Cc1nc(N=Nc2ccc(S(=O)(=O)O)cc2S(=O)(=O)O)c(COP(=O)(O)O)c(C=O)c1O,Potency,[3],inactive
O=C1OC(=O)C2C3CCC(O3)C12 (stereo not given),Potency,[3],inactive
O=C(O)/C=C/c1ccc(O)c(O)c1,Potency,[3],inactive
